Results on one sequence are retold here after PMC7862700, “An all-to-all approach to the identification of sequence-specific readers for epigenetic DNA modifications on cytosine”.

What all share (assay): DAPPL (digital affinity profiling via proximity ligation, sequencing); 10 mM Tris-HCl pH 7.5, 50 mM NaCl, 1 mM DTT, 4% glycerol, room temperature, 30 min; GST-TFs on glutathione beads, 16-mer random dsDNA library, 0.1% formaldehyde crosslink after washing; high values mean tight binding
One experiment has as its target T1, FEV (Homo sapiens, UniProt Q99581 1-238).
T1 sequence: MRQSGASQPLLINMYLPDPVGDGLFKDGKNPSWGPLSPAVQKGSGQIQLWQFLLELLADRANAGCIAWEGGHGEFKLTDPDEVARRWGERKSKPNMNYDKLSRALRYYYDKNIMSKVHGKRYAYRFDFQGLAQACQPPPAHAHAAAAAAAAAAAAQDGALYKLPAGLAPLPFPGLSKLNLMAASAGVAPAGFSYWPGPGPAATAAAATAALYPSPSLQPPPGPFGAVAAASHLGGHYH
The following applies: protein: recombinant; tags: N-terminal GST; dsDNA, one strand shown. Put shortly:
(§1)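 Human transcription factors carrying a GST fusion were produced in yeast, bound to glutathione beads, tagged with DNA barcodes and pooled together with a tag-only sample. Each pool was held with 200 nmole of a random double-stranded 16-mer DNA library in Tris/NaCl/DTT/glycerol buffer for 30 min at room temperature, then washed, crosslinked in 0.1% formaldehyde, proximity-ligated with BsaI/T4 ligase (1 h, 37 °C), PCR-amplified and sequenced on an Illumina NextSeq500. Binding signal is the read frequency of each hexamer for a given factor divided by its frequency in the tag-only sample.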

The target of the next experiment is ETV5 (Homo sapiens, UniProt P41161 1-510). The following applies: protein: recombinant; tags: N-terminal GST; dsDNA, one strand shown. A digest of the protocol: as §1
The target in another experiment is HSF1 (Homo sapiens, UniProt Q00613 1-529). The settings on record: protein: recombinant; tags: N-terminal GST; chain copies: 3; dsDNA, one strand shown. A digest of the protocol: as §1
Another experiment addresses T2, SPIC (Homo sapiens, UniProt Q8N5J4 1-248).
T2 sequence: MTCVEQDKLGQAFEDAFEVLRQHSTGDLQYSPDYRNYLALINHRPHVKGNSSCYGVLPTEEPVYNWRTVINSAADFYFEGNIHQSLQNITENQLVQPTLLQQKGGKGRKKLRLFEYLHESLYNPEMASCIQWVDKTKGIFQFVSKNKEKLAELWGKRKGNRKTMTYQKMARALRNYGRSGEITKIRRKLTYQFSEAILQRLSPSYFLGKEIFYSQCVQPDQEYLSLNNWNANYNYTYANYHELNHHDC
The settings on record: protein: recombinant; tags: N-terminal GST; dsDNA, one strand shown. Put shortly:
as §1

The next experiment addresses ELF4 (Homo sapiens, UniProt Q99607 1-663). The settings on record: protein: recombinant; tags: N-terminal GST; dsDNA, one strand shown. Put shortly:
as §1

Another experiment concerns the target T3, ELK4 (Homo sapiens, UniProt P28324-2 1-405).
T3 sequence: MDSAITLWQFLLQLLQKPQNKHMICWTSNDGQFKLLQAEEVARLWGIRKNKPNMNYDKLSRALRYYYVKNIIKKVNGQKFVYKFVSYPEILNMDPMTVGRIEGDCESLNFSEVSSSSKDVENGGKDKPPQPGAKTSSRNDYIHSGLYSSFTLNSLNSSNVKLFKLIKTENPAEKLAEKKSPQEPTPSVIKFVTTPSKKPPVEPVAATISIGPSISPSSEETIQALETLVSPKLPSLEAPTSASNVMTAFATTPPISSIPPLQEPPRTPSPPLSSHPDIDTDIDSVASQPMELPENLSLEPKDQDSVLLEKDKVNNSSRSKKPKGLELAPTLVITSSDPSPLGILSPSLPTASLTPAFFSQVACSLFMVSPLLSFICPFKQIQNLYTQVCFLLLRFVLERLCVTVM
The settings on record: protein: recombinant; tags: N-terminal GST; dsDNA, one strand shown. Put shortly:
as §1

The target in the next experiment is T4, ETV2 (Homo sapiens, UniProt O00321 1-342).
T4 sequence: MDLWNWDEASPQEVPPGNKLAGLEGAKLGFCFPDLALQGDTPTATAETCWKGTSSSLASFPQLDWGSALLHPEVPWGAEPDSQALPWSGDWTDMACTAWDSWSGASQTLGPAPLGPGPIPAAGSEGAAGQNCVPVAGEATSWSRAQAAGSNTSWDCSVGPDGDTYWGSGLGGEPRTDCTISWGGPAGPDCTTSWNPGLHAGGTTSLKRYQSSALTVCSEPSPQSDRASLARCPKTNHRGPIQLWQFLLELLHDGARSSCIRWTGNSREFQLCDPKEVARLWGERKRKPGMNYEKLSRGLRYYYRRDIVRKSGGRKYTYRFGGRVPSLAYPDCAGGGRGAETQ
The following applies: protein: recombinant; tags: N-terminal GST; dsDNA, one strand shown. A digest of the protocol:
as §1

The target in a further experiment is T5, ELF3 (Homo sapiens, UniProt P78545 1-371).
T5 sequence: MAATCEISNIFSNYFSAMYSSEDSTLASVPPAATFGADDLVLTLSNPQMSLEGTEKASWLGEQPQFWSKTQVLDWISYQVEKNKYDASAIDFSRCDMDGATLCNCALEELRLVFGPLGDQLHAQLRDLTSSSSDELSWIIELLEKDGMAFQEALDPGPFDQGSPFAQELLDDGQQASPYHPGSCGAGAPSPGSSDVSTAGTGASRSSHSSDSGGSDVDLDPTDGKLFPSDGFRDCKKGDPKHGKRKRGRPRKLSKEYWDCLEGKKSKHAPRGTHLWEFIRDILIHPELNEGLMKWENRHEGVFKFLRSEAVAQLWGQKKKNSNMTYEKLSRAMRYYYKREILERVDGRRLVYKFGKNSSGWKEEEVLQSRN
The following applies: protein: recombinant; tags: N-terminal GST; dsDNA, one strand shown. A digest of the protocol:
as §1

For the next experiment, the target named is CRX (Homo sapiens, UniProt O43186 1-299). The settings on record: protein: recombinant; tags: N-terminal GST; dsDNA, one strand shown. Put shortly: as §1
The target of the next experiment is ETV1 (Homo sapiens, UniProt P50549 1-477). The following applies: protein: recombinant; tags: N-terminal GST; dsDNA, one strand shown. Put shortly: as §1
The next experiment deals with T6, ERF (Homo sapiens, UniProt P50548 1-548).
T6 sequence: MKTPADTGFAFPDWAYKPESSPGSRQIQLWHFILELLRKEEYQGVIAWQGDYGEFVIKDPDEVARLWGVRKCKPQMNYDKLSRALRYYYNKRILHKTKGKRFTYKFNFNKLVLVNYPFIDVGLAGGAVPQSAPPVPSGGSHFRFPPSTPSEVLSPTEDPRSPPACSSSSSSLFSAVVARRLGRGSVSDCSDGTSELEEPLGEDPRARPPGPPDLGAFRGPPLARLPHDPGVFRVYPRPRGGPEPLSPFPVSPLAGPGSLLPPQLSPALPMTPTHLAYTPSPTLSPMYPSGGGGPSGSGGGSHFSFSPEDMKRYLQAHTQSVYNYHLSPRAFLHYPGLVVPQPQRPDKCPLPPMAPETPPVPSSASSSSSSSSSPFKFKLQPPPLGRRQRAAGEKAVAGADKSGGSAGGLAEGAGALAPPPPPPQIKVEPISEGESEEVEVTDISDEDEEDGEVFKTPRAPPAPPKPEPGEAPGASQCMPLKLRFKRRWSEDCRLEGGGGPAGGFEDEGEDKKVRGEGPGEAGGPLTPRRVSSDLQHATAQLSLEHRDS
The settings on record: protein: recombinant; tags: N-terminal GST; dsDNA, one strand shown. Put shortly:
as §1

A further experiment addresses T7, ETV3L (Homo sapiens, UniProt Q6ZN32 1-361).
T7 sequence: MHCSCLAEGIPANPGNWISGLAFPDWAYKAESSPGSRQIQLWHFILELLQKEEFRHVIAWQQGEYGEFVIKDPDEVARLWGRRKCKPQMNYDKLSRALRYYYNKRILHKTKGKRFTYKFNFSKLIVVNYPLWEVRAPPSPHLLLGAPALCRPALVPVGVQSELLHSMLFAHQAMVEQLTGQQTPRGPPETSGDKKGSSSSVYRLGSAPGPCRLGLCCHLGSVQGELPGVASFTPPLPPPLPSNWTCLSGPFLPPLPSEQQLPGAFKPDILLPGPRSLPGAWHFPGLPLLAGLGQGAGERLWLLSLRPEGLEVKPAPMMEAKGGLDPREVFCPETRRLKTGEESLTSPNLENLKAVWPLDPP
The following applies: protein: recombinant; tags: N-terminal GST; dsDNA, one strand shown. Put shortly:
as §1

Another experiment addresses T8, ETS2 (Homo sapiens, UniProt P15036 1-469).
T8 sequence: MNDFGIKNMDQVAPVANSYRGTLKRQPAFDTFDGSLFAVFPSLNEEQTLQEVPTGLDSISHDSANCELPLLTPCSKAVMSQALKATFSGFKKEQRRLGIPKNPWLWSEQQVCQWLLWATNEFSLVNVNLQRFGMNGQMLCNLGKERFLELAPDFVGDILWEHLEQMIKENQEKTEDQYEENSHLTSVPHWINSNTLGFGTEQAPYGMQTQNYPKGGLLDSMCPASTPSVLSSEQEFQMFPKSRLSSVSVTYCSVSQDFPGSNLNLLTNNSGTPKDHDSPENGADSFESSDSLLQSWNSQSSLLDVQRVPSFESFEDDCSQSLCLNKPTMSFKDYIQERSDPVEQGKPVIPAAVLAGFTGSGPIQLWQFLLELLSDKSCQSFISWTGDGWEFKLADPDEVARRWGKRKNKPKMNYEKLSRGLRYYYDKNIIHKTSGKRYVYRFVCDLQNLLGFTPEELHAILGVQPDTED
The settings on record: protein: recombinant; tags: N-terminal GST; dsDNA, one strand shown. A digest of the protocol: as §1

For a further experiment, the target named is T9, SPDEF (Homo sapiens, UniProt O95238 1-335).
T9 sequence: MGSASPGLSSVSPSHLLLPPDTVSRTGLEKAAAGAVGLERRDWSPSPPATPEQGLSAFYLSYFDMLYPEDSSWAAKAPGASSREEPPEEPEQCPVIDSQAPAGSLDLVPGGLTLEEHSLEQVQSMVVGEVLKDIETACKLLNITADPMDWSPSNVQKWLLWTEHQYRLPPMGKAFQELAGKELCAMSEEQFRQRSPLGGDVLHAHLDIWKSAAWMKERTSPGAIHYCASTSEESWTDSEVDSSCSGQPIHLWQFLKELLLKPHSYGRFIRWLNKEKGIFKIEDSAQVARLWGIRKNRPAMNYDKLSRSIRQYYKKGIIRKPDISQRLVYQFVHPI
The settings on record: protein: recombinant; tags: N-terminal GST; dsDNA, one strand shown. A digest of the protocol:
as §1

Another experiment deals with T10, ETV7 (Homo sapiens, UniProt Q9Y603 1-341).
T10 sequence: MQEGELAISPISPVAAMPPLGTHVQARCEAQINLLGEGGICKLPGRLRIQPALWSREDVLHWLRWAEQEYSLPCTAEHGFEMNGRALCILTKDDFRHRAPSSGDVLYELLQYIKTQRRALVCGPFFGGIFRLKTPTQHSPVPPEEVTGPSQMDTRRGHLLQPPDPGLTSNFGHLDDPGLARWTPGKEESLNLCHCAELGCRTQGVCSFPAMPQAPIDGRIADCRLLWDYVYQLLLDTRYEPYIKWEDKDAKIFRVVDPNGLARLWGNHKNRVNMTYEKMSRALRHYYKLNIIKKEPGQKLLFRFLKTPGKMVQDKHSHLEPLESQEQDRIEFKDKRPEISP
The settings on record: protein: recombinant; tags: N-terminal GST; dsDNA, one strand shown. A digest of the protocol:
as §1

The next experiment has as its target T11, ELF5 (Homo sapiens, UniProt Q9UKW6-2 1-255).
T11 sequence: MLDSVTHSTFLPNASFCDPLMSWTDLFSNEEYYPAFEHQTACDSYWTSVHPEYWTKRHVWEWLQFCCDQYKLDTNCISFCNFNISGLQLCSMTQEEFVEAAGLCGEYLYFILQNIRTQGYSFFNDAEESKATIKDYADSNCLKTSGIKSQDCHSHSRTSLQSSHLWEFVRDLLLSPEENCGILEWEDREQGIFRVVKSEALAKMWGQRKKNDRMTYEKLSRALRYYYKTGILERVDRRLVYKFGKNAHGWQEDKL
The settings on record: protein: recombinant; tags: N-terminal GST; dsDNA, one strand shown. Put shortly: as §1

Another experiment addresses T12, ETV3 (Homo sapiens, UniProt P41162-2 1-143).
T12 sequence: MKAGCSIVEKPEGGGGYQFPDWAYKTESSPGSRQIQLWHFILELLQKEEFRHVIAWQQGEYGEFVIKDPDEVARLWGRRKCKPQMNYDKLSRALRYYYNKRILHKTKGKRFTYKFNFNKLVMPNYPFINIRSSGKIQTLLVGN
The settings on record: protein: recombinant; tags: N-terminal GST; dsDNA, one strand shown. Put shortly: as §1

The next experiment concerns the target ETV6 (Homo sapiens, UniProt P41212 1-452). The settings on record: protein: recombinant; tags: N-terminal GST; dsDNA, one strand shown. A digest of the protocol:
as §1

Sequence of HSF1 (Q00613 whole entry): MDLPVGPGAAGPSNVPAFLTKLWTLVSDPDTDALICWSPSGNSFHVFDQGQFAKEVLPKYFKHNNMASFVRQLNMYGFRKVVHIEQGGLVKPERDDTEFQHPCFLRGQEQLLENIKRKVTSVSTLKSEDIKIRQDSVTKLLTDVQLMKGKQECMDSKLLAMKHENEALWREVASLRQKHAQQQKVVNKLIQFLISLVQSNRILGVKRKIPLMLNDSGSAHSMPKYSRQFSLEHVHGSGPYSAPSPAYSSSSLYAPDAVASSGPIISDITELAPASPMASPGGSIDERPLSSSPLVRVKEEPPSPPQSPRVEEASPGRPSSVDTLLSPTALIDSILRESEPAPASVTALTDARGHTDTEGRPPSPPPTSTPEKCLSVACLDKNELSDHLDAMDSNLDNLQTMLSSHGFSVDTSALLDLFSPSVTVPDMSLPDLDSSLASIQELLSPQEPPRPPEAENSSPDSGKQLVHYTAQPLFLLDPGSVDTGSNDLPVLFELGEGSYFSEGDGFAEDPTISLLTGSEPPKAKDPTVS
Sequence of ETV6 (P41212 whole entry): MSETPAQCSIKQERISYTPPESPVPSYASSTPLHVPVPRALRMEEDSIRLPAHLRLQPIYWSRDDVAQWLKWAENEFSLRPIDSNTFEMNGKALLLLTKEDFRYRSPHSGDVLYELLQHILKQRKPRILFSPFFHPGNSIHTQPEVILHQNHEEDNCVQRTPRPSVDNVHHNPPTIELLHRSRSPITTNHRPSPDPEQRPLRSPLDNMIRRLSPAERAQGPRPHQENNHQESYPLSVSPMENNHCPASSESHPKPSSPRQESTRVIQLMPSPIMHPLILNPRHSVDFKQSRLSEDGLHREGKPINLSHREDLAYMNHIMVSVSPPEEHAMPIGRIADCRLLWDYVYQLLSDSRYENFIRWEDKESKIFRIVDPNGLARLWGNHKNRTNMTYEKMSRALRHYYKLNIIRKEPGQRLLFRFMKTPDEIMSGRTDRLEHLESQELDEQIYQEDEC
Sequence of ETV5 (P41161 whole entry): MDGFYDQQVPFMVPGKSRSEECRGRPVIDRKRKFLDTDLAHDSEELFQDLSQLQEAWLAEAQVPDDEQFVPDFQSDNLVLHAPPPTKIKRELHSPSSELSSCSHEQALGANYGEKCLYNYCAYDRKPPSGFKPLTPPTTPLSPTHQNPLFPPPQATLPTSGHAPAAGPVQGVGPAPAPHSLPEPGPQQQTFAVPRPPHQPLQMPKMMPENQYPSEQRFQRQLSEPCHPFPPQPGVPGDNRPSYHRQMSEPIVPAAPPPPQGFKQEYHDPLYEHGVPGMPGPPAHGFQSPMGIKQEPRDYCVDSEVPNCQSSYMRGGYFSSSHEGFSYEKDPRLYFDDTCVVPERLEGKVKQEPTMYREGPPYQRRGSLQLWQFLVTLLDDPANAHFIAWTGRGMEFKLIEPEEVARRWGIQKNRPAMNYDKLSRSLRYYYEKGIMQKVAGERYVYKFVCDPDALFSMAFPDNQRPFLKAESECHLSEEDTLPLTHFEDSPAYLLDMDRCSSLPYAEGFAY
Sequence of CRX (O43186 whole entry): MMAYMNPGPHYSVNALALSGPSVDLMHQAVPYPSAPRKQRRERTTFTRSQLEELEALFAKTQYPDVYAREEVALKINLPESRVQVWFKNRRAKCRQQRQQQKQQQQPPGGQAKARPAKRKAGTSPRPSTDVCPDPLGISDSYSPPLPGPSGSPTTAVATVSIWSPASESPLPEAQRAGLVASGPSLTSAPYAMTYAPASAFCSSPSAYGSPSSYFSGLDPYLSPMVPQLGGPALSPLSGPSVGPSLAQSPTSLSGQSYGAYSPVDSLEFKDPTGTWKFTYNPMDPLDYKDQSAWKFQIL
Sequence of ELF4 (Q99607 whole entry): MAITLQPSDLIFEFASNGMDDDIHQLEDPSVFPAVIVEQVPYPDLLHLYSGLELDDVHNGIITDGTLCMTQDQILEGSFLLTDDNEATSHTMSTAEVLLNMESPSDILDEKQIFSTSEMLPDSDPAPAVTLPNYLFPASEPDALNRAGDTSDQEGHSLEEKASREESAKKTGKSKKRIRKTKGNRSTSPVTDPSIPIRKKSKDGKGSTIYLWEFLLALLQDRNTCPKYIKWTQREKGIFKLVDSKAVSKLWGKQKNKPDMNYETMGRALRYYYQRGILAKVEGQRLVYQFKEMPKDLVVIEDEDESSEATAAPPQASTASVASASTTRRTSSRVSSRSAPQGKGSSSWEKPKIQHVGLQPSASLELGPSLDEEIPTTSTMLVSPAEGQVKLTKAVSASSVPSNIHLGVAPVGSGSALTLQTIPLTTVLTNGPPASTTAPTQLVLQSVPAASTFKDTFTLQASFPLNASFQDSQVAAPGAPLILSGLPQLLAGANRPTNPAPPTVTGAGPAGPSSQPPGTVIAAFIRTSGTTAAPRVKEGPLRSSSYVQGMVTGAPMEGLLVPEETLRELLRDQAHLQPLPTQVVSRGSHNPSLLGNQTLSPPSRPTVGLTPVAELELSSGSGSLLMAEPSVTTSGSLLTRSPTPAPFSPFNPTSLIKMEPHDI
Sequence of ETV1 (P50549 whole entry): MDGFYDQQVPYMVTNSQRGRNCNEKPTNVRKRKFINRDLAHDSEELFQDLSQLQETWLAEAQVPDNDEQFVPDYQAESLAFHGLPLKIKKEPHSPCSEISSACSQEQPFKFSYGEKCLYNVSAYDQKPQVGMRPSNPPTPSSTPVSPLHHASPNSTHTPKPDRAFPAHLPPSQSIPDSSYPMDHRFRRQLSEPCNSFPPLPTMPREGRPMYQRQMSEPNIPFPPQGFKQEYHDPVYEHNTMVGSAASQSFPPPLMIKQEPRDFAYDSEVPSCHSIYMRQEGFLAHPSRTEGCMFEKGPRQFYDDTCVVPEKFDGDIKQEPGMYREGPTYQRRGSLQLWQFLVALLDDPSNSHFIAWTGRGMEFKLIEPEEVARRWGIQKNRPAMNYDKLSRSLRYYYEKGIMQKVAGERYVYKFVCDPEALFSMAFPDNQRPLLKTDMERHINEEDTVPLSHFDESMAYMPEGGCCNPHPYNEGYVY

With TCCCTC, the binding signal was 1.56 fold enrichment (6-mer frequency, TF over GST control) in the experiment with FEV; 1.43 fold enrichment (6-mer frequency, TF over GST control) in the experiment with ETV5; 1.38 fold enrichment (6-mer frequency, TF over GST control) with HSF1; 1.35 fold enrichment (6-mer frequency, TF over GST control) with SPIC; 1.7 fold enrichment (6-mer frequency, TF over GST control) with ELF4; 1.78 fold enrichment (6-mer frequency, TF over GST control) in the experiment with ELK4. In addition, the binding signal is 1.43 fold enrichment (6-mer frequency, TF over GST control) with ETV2; 1.43 fold enrichment (6-mer frequency, TF over GST control) in the experiment with ELF3; 1.41 fold enrichment (6-mer frequency, TF over GST control) in the experiment with CRX; 1.43 fold enrichment (6-mer frequency, TF over GST control) in the experiment with ETV1; 1.46 fold enrichment (6-mer frequency, TF over GST control) with ERF; 1.41 fold enrichment (6-mer frequency, TF over GST control) with ETV3L. Besides, the binding signal was 1.49 fold enrichment (6-mer frequency, TF over GST control) with ETS2; 1.4 fold enrichment (6-mer frequency, TF over GST control) in the experiment with SPDEF; 1.4 fold enrichment (6-mer frequency, TF over GST control) with ETV7; 1.53 fold enrichment (6-mer frequency, TF over GST control) in the experiment with ELF5; 1.49 fold enrichment (6-mer frequency, TF over GST control) with ETV3; 1.43 fold enrichment (6-mer frequency, TF over GST control) with ETV6.
